Assay results published in PubChem BioAssay (NCATS).
Several values for one entry are separate records, joined by “and”; a condition that tells them apart may be missing. Equal values may be shown once. Records with an inconclusive call do not appear. Activity calls are given as the source filed them. The call rests on the fitted dose curve; in most records, active means well fitted inhibition curve with a large enough effect; inconclusive means small, poorly fitted or top-dose-only effect; inactive means flat fitted curve, though single readings scatter.

Columns and labels:
[1] = system: CRL-7250; experiment: Cytotoxic Profiling of Annotated Libraries Using Quantitative High-Throughput Screening (AID 1296008); details: Five cell lines viability, CellTiter-Glo ATP luminescence, 48-72 h; max response: stronger effect = lower value
Procedure, shortened: (§1)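 Cytotoxicity was measured as CellTiter-Glo ATP luminescence, read after 10 min at room temperature. Compound treatment of the cells lasted 48 or 72 hr at 37 degrees Celsius in a qHTS format.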

[2] = system: HEK293; experiment: as above; details: Five cell lines viability, CellTiter-Glo ATP luminescence, 48-72 h; max response: stronger effect = lower value
Procedure, shortened: as §1

[3] = system: KB-3-1; experiment: as above; details: Five cell lines viability, CellTiter-Glo ATP luminescence, 48-72 h; max response: stronger effect = lower value
Procedure, shortened: as §1

[4] = system: NIH3T3; experiment: as above; details: Five cell lines viability, CellTiter-Glo ATP luminescence, 48-72 h; max response: stronger effect = lower value
Procedure, shortened: as §1

[5] = system: HACAT; experiment: qHTS assay to identify novel small-molecules to repurpose for Merkel cell carcinoma treatment (AID 1296009); details: MCC and control cell lines, CellTiter-Glo viability, 72 h
Procedure, shortened: (§2)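 Cell viability measured by CellTiter-Glo following 72 hr compound treatment at 37 degree celsius, with NPC and MIPE libraries tested in 8- and 11-point concentration series.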

[6] = system: HEK293T; experiment: as above; details: MCC and control cell lines, CellTiter-Glo viability, 72 h; at 44.8 µM (top of the series)
Procedure, shortened: as §2

[7] = system: MCC-13; experiment: as above; details: MCC and control cell lines, CellTiter-Glo viability, 72 h; series mostly up to 46 µM
Procedure, shortened: as §2

[8] = system: MCC-26; experiment: as above; details: MCC and control cell lines, CellTiter-Glo viability, 72 h; series mostly up to 46 µM
Procedure, shortened: as §2

[9] = system: MKL-1; experiment: as above; details: MCC and control cell lines, CellTiter-Glo viability, 72 h; series mostly up to 46 µM
Procedure, shortened: as §2

[10] = system: MKL-2; experiment: as above; details: MCC and control cell lines, CellTiter-Glo viability, 72 h; series mostly up to 46 µM
Procedure, shortened: as §2

[11] = system: NIH3T3; experiment: as above; details: MCC and control cell lines, CellTiter-Glo viability, 72 h
Procedure, shortened: as §2

[12] = system: UISO; experiment: as above; details: MCC and control cell lines, CellTiter-Glo viability, 72 h; series mostly up to 46 µM
Procedure, shortened: as §2

[13] = system: HaCat; experiment: Cytotoxic Profiling of Annotated Libraries Using Quantitative High-Throughput Screening (AID 1296008); details: Five cell lines viability, CellTiter-Glo ATP luminescence, 48-72 h; max response: stronger effect = lower value
Procedure, shortened: as §1

[14] = at 44.8 µM (top of the series) unless noted
Further: nearly all actives have a fitted effect of over 60% in size.
On the % scale 0 is the no-effect control and ±100 the full control effect; potency means the concentration at half of the fitted maximal effect.

Cc1cnc(NC(=O)C2=C(O)c3ccccc3S(=O)(=O)N2C)s1
inactive: outcome [1] | max response [2] -0.932% | outcome [2] | max response [3] -5.8% and -11.4% and -4.48% | max response [4] -2.32% | outcome [4] | outcome [5, 14] | outcome [6] | Potency [7] | Potency [8] | Potency [9] | Potency [10] | outcome [11, 14] | Potency [12]

CCN(CC)CCCC(C)Nc1ccnc2cc(Cl)ccc12 (stereo not given)
inactive: max response [1] 3.49% | outcome [1] | outcome [2] | outcome [13] | max response [3] -0.795% and 2.69% | outcome [3] | max response [4] -0.66% | outcome [4] | outcome ([5]; at 9.27 µM (top of the series)) | outcome ([5]; at 17.4 µM (top of the series)) | outcome ([5]; at 44.8 µM (top of the series)) | outcome [6] | Potency [7] | Potency [8] | Potency [9] | outcome ([11]; at 9.27 µM (top of the series)) | outcome ([11]; at 44.8 µM (top of the series)) | Potency [12]

CC(C=CC1=C(C)CCCC1(C)C)=CC=CC(C)=CC(=O)O
inactive: max response [1] -11.2% | max response [2] 1.74% | outcome [2] | outcome [13] | max response [3] 4.44% | outcome [3] | max response [4] -0.0926% | outcome [4] | outcome [5, 14] | outcome [6] | Potency [7] | Potency [8] | Potency [9] | Potency [10] | outcome [11, 14] | Potency [12]

CCN(CC)CCCC(C)Nc1nc(C)cc(Nc2ccc3nc(C)cc(N)c3c2)n1 (stereo not given)
inactive: max response [1] -4.56% | max response [2] -11.7% | outcome [13] | outcome [3] | outcome [4] | outcome [5, 14] | Potency [7] | Potency [8] | Potency [9] | Potency [10] | outcome [11, 14] | Potency [12]

CNC(=O)c1ccc(C)c(-n2c(C)cc(OCc3ccc(F)cc3F)c(Br)c2=O)c1
inactive: max response [1] -9.42% | max response [13] -14.3% | outcome [13] | max response [3] -4.9% | max response [4] 2.56% | outcome [4] | outcome [5, 14] | Potency [7] | Potency [8] | Potency [9] | outcome [11, 14]
active: Potency [2] 11.6 µM

CO[C@@H]1[C@H](N(C)C(=O)c2ccccc2)C[C@H]2O[C@]1(C)n1c3ccccc3c3c4c(c5c6ccccc6n2c5c31)C(=O)NC4
active: Potency [1] 1.48 µM | Potency [2] 8.33 µM | Potency [13] 3.72 µM | Potency [3] 3.32 µM | Potency [4] 1.66 µM | Potency [7] 2.96 µM | Potency [8] 4.69 µM

Cc1cc(C=c2sc3nc4ccccc4n3c2=O)c(C)n1-c1ccccc1
inactive: max response [1] -1.5% | max response [2] -0.0904% | outcome [13] | max response [3] 1.4% | max response [4] -1.17% | outcome [5, 14] | Potency [7] | Potency [8] | Potency [9] | Potency [10] | Potency [12]
